# PubChem BioAssay (EPA / NIEHS)
# The source made the active and inactive calls. The calls were made as follows: active = hit-call score of the fitted dose curve at least 0.9, where 1 is the maximum; inactive = score below 0.9.
# Key:
# [1] = target: Hepatocyte nuclear factor 3-beta (Homo sapiens) (UniProt Q9Y261); experiment: ATG_FoxA2_CIS: Attagene CIS-FACTORIAL HepG2 Assay for human Forkhead box A2 (FOXA2) (AID 2282942); settings: HepG2 cis-reporter transcription factor activity, 24 h; actives raise or lower the signal
# Summary of the method: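 Endogenous transcription factor activity was read in HepG2 cells carrying transiently transfected cis-promoter reporter units. After 24 h dosing, reporter mRNA was quantified by RT-PCR and capillary electrophoresis, and values fitted bidirectionally versus DMSO.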
# [2] = ATG_FoxO_CIS: Attagene CIS-FACTORIAL HepG2 Assay for human Forkhead box O (FoxO) (AID 2282943); settings: HepG2 Attagene cis-reporter, FoxO element, mRNA; actives raise or lower the signal
# Summary of the method: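 Read-out: fluorescence of 6-FAM-labelled reporter cDNA fragments resolved by capillary electrophoresis. Transiently transfected HepG2 cells were dosed for 24 h; activity fitted in both directions relative to DMSO controls.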
# [3] = ATG_GATA_CIS: Attagene CIS-FACTORIAL HepG2 Assay for human GATA Binding Protein (AID 2282944); settings: HepG2 GATA cis-element reporter, Attagene multiplex mRNA; actives raise or lower the signal
# Summary of the method: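 Reporter transcripts from a GATA cis-regulated unit, among multiplexed reporters in transfected HepG2 cells, were measured by RT-PCR with capillary electrophoresis after 24 h dosing. Induction or loss scored relative to DMSO.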
# [4] = ATG_GLI_CIS: Attagene CIS-FACTORIAL HepG2 Assay for human Zinc Finger Protein GLI1 (AID 2282945); settings: HepG2, Attagene cis-factorial reporter mRNA, GLI element; actives raise or lower the signal
# Summary of the method: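 Transiently transfected HepG2 cells report endogenous transcription factor activity via cis-element-driven reporter units. After 24 h compound exposure, reporter mRNA was measured by RT-PCR with capillary electrophoresis; bidirectional fitting against DMSO baseline.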
# [5] = ATG_GRE_CIS: Attagene CIS-FACTORIAL HepG2 Assay for human Glucocorticoid Response Elements (GRE) (AID 2282947); settings: HepG2 GRE cis-reporter, Attagene multiplex mRNA; actives raise or lower the signal
# Summary of the method: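 Fluorescence intensity of reporter-specific cDNA fragments, separated by capillary electrophoresis, provides the signal. Constructs carry cis-regulating promoters in transiently transfected HepG2 liver cells; 24 h incubation; fitting is bidirectional against DMSO.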
# [6] = ATG_ISRE_CIS: Attagene CIS-FACTORIAL HepG2 Assay for human Interferon Regulatory Factor 1 (IRF1) binding to an Interferon-Stimulated Response Element (ISRE) (AID 2282948); settings: HepG2 ISRE cis-reporter (Attagene), mRNA transcription readout; actives raise or lower the signal
# Summary of the method: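 Uses HepG2 liver cells transfected with cis-regulated reporters and measures mRNA 24 h post-dosing through RT-PCR, primer-extension labelling and capillary electrophoresis, with DMSO as negative control.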
# [7] = ATG_M_32_CIS: Attagene CIS-FACTORIAL HepG2 Assay for M32 Transcription Factor (Internal Marker) (AID 2282949); settings: HepG2 Attagene cis-factorial M32 reporter, mRNA; actives raise or lower the signal;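 also: background control marker of the multiplexed CIS panel rather than a real target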
# Summary of the method: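 HepG2 transfectants (cis-regulated reporter transcription units) dosed 24 h. Reporter mRNA by RT-PCR plus CE, analysed as gain or loss relative to DMSO.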
# [8] = target: Hypoxia-inducible factor 1-alpha (Homo sapiens) (UniProt Q16665); experiment: ATG_HIF1a_CIS: Attagene CIS-FACTORIAL HepG2 Assay for human Hypoxia Inducible Factor 1 (HIF1A) (AID 2282951); settings: HepG2 Attagene cis-factorial HIF1a reporter transcription; actives raise or lower the signal
# Summary of the method: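 Measures endogenous transcription-factor activity through cis-regulated reporter mRNA in HepG2. Cells dosed 24 h; transcripts quantified by RT-PCR with 6-FAM-labelled products separated by capillary electrophoresis; DMSO serves as negative control.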
# [9] = target: Hepatocyte nuclear factor 6 (Homo sapiens) (UniProt Q9UBC0); experiment: ATG_HNF6_CIS: Attagene CIS-FACTORIAL HepG2 Assay for human Hepatocyte Nuclear Factor 6 (HNF6) (AID 2282952); settings: HepG2 Attagene cis-factorial HNF6 reporter transcription; actives raise or lower the signal
# Summary of the method: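 First, HepG2 cells were transfected with the multiplexed cis reporter library and dosed with chemical for 24 h. Next, RNA was reverse-transcribed, PCR-amplified and fluorescently labelled. Finally, HpaI-digested fragments were read by capillary electrophoresis.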
# [10] = target: Heat shock factor protein 1 (Homo sapiens) (UniProt Q00613); experiment: ATG_HSE_CIS: Attagene CIS-FACTORIAL HepG2 Assay for human Heat Shock Transcription Factor 1 (HSE) (AID 2282953); settings: HepG2 HSE cis-reporter, Attagene RNA transcription; actives raise or lower the signal
# Summary of the method: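 Endogenous transcription factor activity in transiently transfected HepG2, read as reporter mRNA by RT-PCR with fluorescent capillary electrophoresis after 24 h. Gain or loss of signal fitted versus DMSO baseline.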
# [11] = ATG_MRE_CIS: Attagene CIS-FACTORIAL HepG2 Assay for human Metal Responsive Element (MRE) (AID 2282954); settings: HepG2 MRE cis-reporter transcription, Attagene multiplex; actives raise or lower the signal
# Summary of the method: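 Measured here is mRNA induction from an MRE cis-element reporter in HepG2 after 24 h, quantified by fluorescence of labelled RT-PCR products on capillary electrophoresis; gain- and loss-of-signal fits use DMSO as baseline.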
# [12] = ATG_PBREM_CIS: Attagene CIS-FACTORIAL HepG2 Assay for human Phenobarbital-responsive Enhancer Module (PBREM) (AID 2282955); settings: HepG2 PBREM cis-reporter, Attagene multiplexed transcription; actives raise or lower the signal
# Summary of the method: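 Fluorescence of labelled reporter cDNA fragments, resolved by capillary electrophoresis, gives mRNA induction in transfected HepG2 cells treated for 24 h; DMSO serves as negative control and baseline.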
# [13] = target: Paired box protein Pax-6 (Homo sapiens) (UniProt P26367); experiment: ATG_Pax6_CIS: Attagene CIS-FACTORIAL HepG2 Assay for human Paired Box 6 (PAX6) (AID 2282956); settings: HepG2 CIS-FACTORIAL PAX6 reporter transcription, RNA readout; actives raise or lower the signal
# Summary of the method: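 DMSO-referenced bidirectional fits of reporter mRNA fluorescence; HepG2 with transient cis-promoter MRTUs, 24 h post-dose, RT-PCR plus capillary electrophoresis detection.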
# [14] = ATG_PPRE_CIS: Attagene CIS-FACTORIAL HepG2 Assay for human Peroxisome Proliferator-activated Response Element (PPRE) (AID 2282958); settings: HepG2 PPRE cis-element reporter, Attagene transcription factor profiling; actives raise or lower the signal
# Summary of the method: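 Cells are first transfected transiently with the multiplexed reporter library, then dosed for 24 h. Total RNA is reverse-transcribed, amplified, fluorescently end-labeled and HpaI-cut before capillary electrophoresis; activity is fitted bidirectionally against DMSO controls.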
# [15] = ATG_RORE_CIS: Attagene CIS-FACTORIAL HepG2 Assay for human RAR-related Orphan Receptor Element (RORE) (AID 2282959); settings: HepG2 Attagene cis-factorial RORE reporter, mRNA; actives raise or lower the signal
# Summary of the method: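 Cells were HepG2 carrying transfected cis-regulated reporter constructs, dosed for 24 hours. Total RNA was reverse-transcribed and reporter cDNA amplified, fluorescently labeled and sized by capillary electrophoresis. Activity was fitted bidirectionally relative to DMSO.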
# [16] = ATG_Sox_CIS: Attagene CIS-FACTORIAL HepG2 Assay for human SRY-box transcription factor (SOX) (AID 2282960); settings: HepG2 Attagene cis-factorial SOX reporter, mRNA; actives raise or lower the signal
# Summary of the method: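 Transient MRTU transfection of HepG2; 24 h compound incubation; TriZol RNA, oligo(dT) RT, PCR, 6-FAM primer extension, HpaI cut, CE. Bidirectional fit, DMSO = baseline.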
# [17] = target: Bile acid receptor (Homo sapiens) (UniProt Q96RI1); experiment: ATG_IR1_CIS: Attagene CIS-FACTORIAL HepG2 Assay for human Nuclear Receptor Subfamily 1 Group H Member 4 (NR1H4), IR1 submotif (AID 2282946); settings: IR1 reporter transcription, actives raise or lower the signal
# Summary of the method: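 Fluorescence of capillary-separated, HpaI-digested RT-PCR reporter products gave IR1-element mRNA induction in HepG2 cells 24 h after dosing. Endogenous transcription factors drove the cis-regulated reporters; activity was fitted bidirectionally against DMSO.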
# [18] = ATG_M_06_CIS: Attagene CIS-FACTORIAL HepG2 Assay for M06 Transcription Factor (Internal Marker) (AID 2282950); settings: HepG2 Attagene CIS-FACTORIAL M06 internal marker reporter; actives raise or lower the signal
# Summary of the method: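 Serves as a background control readout. Transfected HepG2 exposed to compounds for 24 h, then reporter transcripts quantified by fluorescent RT-PCR and capillary electrophoresis. Both directions fitted against DMSO baseline.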
# [19] = ATG_PXRE_CIS: Attagene CIS-FACTORIAL HepG2 Assay for human Pregnane X Receptor Element (PXRE) (AID 2282957); settings: HepG2 Attagene CIS-FACTORIAL PXRE reporter, mRNA; actives raise or lower the signal
# Summary of the method: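 After a 24 h chemical incubation, total RNA from transfected HepG2 cells was reverse-transcribed and reporter cDNA amplified, FAM-labeled, HpaI-digested and sized by capillary electrophoresis. DMSO served as baseline for bidirectional curve fitting.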
# Chain of Hepatocyte nuclear factor 3-beta (Homo sapiens) (Q9Y261 whole entry, looked up): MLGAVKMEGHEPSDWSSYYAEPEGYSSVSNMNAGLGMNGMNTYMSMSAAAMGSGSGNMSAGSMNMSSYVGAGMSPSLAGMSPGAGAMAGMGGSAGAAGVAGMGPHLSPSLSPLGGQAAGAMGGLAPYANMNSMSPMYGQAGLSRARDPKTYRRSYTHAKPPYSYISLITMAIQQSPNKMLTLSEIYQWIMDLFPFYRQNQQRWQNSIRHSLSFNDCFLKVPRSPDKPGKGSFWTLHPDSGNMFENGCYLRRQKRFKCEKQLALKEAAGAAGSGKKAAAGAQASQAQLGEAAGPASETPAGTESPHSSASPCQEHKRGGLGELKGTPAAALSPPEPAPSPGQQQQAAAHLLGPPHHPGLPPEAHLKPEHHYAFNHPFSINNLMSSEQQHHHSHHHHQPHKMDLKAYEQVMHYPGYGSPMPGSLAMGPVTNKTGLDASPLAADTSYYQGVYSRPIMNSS
# Chain of Hepatocyte nuclear factor 6 (Homo sapiens) (Q9UBC0 whole entry, looked up, the tested form may be a part): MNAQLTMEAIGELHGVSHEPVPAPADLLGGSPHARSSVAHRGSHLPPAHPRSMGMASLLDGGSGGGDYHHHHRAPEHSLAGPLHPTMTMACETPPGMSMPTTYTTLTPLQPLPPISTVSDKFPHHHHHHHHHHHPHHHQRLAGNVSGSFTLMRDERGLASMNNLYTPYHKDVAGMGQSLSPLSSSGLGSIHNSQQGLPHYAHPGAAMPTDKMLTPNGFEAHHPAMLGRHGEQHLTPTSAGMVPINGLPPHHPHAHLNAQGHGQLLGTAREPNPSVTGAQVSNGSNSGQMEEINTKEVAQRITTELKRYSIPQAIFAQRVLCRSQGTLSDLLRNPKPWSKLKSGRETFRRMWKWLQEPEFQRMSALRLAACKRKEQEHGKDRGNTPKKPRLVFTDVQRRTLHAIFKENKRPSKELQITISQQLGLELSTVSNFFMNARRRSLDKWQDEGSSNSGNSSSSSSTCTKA
# Chain of Bile acid receptor (Homo sapiens) (Q96RI1 whole entry, looked up): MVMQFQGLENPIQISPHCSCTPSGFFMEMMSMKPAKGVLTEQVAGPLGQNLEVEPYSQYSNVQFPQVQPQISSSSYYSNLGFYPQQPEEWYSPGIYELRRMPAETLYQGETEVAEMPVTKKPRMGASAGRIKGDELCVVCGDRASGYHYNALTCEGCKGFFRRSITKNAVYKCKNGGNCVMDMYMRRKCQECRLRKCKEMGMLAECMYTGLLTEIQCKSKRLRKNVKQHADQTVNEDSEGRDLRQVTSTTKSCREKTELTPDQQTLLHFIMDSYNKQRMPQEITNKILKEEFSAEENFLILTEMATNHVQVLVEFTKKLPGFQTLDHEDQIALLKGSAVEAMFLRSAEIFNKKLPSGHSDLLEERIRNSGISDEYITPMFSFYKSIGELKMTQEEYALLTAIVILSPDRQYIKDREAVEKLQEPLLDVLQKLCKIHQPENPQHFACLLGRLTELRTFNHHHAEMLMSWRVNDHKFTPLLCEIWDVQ
# Chain of Heat shock factor protein 1 (Homo sapiens) (Q00613 whole entry, looked up): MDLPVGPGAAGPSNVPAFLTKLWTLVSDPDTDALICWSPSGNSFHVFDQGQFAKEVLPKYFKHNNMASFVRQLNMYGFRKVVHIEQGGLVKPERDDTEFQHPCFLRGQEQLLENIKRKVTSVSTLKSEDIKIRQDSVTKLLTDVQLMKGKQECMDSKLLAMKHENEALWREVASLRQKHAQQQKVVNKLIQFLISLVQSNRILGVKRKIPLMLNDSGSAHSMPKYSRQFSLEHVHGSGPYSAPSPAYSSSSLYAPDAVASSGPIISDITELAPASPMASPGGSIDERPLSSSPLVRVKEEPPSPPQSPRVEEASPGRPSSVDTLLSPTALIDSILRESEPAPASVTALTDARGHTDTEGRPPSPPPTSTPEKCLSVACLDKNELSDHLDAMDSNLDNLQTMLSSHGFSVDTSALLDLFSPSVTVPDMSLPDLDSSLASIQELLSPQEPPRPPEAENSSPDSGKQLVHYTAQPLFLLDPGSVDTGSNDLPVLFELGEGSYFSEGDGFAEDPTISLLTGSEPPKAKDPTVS
# Chain of Paired box protein Pax-6 (Homo sapiens) (P26367 whole entry, looked up): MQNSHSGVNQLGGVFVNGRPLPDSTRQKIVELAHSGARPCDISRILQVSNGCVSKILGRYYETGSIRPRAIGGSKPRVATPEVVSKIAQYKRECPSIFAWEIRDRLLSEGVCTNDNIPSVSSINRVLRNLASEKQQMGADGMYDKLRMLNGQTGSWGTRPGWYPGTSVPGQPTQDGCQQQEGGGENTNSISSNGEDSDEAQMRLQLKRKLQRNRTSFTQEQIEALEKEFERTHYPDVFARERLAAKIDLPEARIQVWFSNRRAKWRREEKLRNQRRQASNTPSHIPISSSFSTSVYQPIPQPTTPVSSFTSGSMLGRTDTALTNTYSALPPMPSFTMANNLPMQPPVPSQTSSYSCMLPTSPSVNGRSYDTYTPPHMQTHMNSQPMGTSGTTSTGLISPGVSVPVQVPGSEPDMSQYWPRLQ
# Chain of Hypoxia-inducible factor 1-alpha (Homo sapiens) (Q16665 whole entry, looked up): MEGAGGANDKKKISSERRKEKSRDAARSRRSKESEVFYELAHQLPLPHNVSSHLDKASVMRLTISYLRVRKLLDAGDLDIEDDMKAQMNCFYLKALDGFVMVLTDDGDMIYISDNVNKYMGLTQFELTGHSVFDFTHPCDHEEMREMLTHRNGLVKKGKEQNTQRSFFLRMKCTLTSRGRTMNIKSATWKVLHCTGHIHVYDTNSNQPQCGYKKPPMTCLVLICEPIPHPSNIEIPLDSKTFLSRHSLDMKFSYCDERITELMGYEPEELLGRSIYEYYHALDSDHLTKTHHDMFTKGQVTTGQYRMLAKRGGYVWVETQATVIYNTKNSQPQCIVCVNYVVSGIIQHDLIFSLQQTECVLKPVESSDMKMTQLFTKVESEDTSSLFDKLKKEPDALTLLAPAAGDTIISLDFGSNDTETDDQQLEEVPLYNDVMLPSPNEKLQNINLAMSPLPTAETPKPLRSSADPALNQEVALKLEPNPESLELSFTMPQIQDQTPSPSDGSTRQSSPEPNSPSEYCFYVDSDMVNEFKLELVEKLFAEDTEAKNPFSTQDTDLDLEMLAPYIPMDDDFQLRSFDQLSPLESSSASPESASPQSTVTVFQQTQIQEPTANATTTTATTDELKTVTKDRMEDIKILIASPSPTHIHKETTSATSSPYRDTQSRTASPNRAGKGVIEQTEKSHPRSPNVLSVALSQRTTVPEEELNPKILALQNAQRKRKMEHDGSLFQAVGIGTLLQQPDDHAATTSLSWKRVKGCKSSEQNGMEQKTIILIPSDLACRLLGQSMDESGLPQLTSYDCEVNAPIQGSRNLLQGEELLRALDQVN
smiles,measurement,setting,value
O=CC=O,outcome,[1],inactive
same,outcome,[2],inactive
same,outcome,[3],inactive
same,outcome,[4],inactive
same,outcome,[5],inactive
same,outcome,[6],inactive
same,outcome,[7],inactive
same,outcome,[8],inactive
same,outcome,[9],inactive
same,outcome,[10],inactive
same,outcome,[11],inactive
same,outcome,[12],inactive
same,outcome,[13],inactive
same,outcome,[14],inactive
same,outcome,[15],inactive
same,outcome,[16],inactive
CCNc1nc(NC(C)(C)C)nc(SC)n1,outcome,[1],inactive
same,outcome,[2],inactive
same,outcome,[3],inactive
same,outcome,[17],inactive
same,outcome,[5],inactive
same,AC50,[6],100 µM (active)
same,outcome,[7],inactive
same,outcome,[18],inactive
same,outcome,[8],inactive
same,outcome,[9],inactive
same,outcome,[10],inactive
same,outcome,[13],inactive
same,AC50,[19],1.67 µM (active)
same,AC50,[14],144 µM (active)
same,outcome,[15],inactive
same,outcome,[16],inactive
Nc1ccc(-c2ccc(N)c(Cl)c2)cc1Cl,outcome,[1],inactive
same,outcome,[3],inactive
same,outcome,[5],inactive
same,outcome,[6],inactive
same,outcome,[7],inactive
same,outcome,[18],inactive
same,outcome,[8],inactive
same,outcome,[9],inactive
same,AC50,[11],46.5 µM (active)
same,outcome,[13],inactive
same,AC50,[15],24.3 µM (active)
same,outcome,[16],inactive
CCC(=O)c1ccccc1,outcome,[1],inactive
same,outcome,[3],inactive
same,outcome,[4],inactive
same,outcome,[17],inactive
same,outcome,[6],inactive
same,outcome,[7],inactive
same,outcome,[18],inactive
same,outcome,[8],inactive
same,outcome,[9],inactive
same,outcome,[10],inactive
same,outcome,[11],inactive
same,outcome,[12],inactive
same,outcome,[13],inactive
same,outcome,[14],inactive
same,outcome,[16],inactive
N#CN=C(N)N,outcome,[1],inactive
same,outcome,[2],inactive
same,outcome,[3],inactive
same,outcome,[4],inactive
same,outcome,[17],inactive
same,outcome,[7],inactive
same,outcome,[18],inactive
same,outcome,[8],inactive
same,outcome,[9],inactive
same,outcome,[10],inactive
same,outcome,[11],inactive
same,outcome,[12],inactive
same,outcome,[13],inactive
same,outcome,[19],inactive
same,outcome,[14],inactive
same,outcome,[15],inactive
same,outcome,[16],inactive
ClC1=C(Cl)[C@]2(Cl)[C@@H]3[C@@H](Cl)[C@@H](Cl)C[C@@H]3[C@@]1(Cl)C2(Cl)Cl,outcome,[1],inactive
same,outcome,[2],inactive
same,outcome,[3],inactive
same,outcome,[17],inactive
same,outcome,[5],inactive
same,outcome,[6],inactive
same,outcome,[7],inactive
same,outcome,[18],inactive
same,outcome,[8],inactive
same,outcome,[9],inactive
same,outcome,[10],inactive
same,outcome,[11],inactive
same,outcome,[12],inactive
same,outcome,[13],inactive
same,outcome,[19],inactive
same,outcome,[14],inactive
same,outcome,[15],inactive
same,outcome,[16],inactive
CCCCOCCOC(C)=O,outcome,[1],inactive
same,outcome,[2],inactive
same,outcome,[3],inactive
same,outcome,[4],inactive
same,outcome,[17],inactive
same,outcome,[5],inactive
same,outcome,[7],inactive
same,outcome,[18],inactive
same,outcome,[8],inactive
same,outcome,[9],inactive
same,outcome,[10],inactive
same,outcome,[11],inactive
same,outcome,[12],inactive
same,outcome,[13],inactive
same,outcome,[19],inactive
same,outcome,[14],inactive
same,outcome,[15],inactive
same,outcome,[16],inactive
